Results published in PubChem BioAssay (NCATS).
Where “and” joins values, the source holds several entries; their conditions need not be identical. Identical values can stand only once. Inconclusive results are not listed. Calls of active or inactive are those of the source. Calls follow the shape of the dose curve; as a rule, active = well fitted curve in the direction sought with a large enough effect; inconclusive = small, poorly fitted or top-dose-only effect, or another doubt; inactive = no such curve, though single readings can be large or run the other way.
% is scaled to controls: 0 for no effect and ±100 for the full control effect.

Assay: qHTS Assay for Identifying Gametocytocidal Compounds (AID 743244);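 also: actives lower the fluorescent signal which means gametocytes are killed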
Conditions: P. falciparum 3D7 stage III-V gametocytes, alamarBlue, 72 h; max response: hits give low values
In short: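 Fluorescence at Ex 525/Em 598 nm, recorded 24 h after alamarBlue addition, reports residual metabolic activity of 3D7 gametocytes (stages III–V) following 72 h compound exposure at 37 °C, 5% CO2.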
In the case of `CN1CC[C@]23c4c5ccc(O)c4O[C@H]2[C@@H](O)CC[C@H]3[C@H]1C5`, the max response was 10.1% (inactive). With `C[C@H]1[C@@H]2Cc3ccc(O)cc3[C@@]1(C)CCN2C` the max response was 2.87% (inactive). In the case of `CN(C)CCc1c[nH]c2cccc(OP(=O)(O)O)c12`, the max response was 13% (inactive). For `CCCCCCCCCC(=O)O[C@H]1CC[C@H]2[C@@H]3CCC4=CC(=O)CC[C@@H]4[C@H]3CC[C@]12C`, the max response was 5.38% (inactive). In the case of `CCCCCCC(=O)CCCCCC/C=C/C[C@@H](O)[C@H](O)[C@@](N)(CO)C(=O)O`, the max response was -3.38% (inactive) and -2.5% (inactive). With `CCN[C@H](C)Cc1cccc(C(F)(F)F)c1` the max response was 16.7% (inactive). In the case of `CN[C@@H](C)Cc1ccccc1`, the max response was 5.78% (inactive). For `CN1CCC[C@@H]1c1cccnc1`, the max response was 35% (inactive). With `O=C1OC(c2ccc(O)c(S(=O)(=O)O)c2)(c2ccc(O)c(S(=O)(=O)O)c2)c2c(Br)c(Br)c(Br)c(Br)c21` the max response was 21% (inactive). In the case of `COC(=O)C(Cl)C(=O)OC`, the max response was -5.17% (inactive). With `COc1cc(CCN)cc(OC)c1OC` the max response was 17.2% (inactive).
